# Pf growth 48h = inhibits P. falciparum growth in the first generation, 48 h; P. falciparum luciferase growth in erythrocytes, 48 h; Potency, µM (top dose mostly 28.7 µM), most hits filed as inhibitors; 5.9% of 310,000 active
#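 Cell-based growth assay: transgenic P. falciparum expressing firefly luciferase, cultured in red cells within RPMI 1640 containing 0.5% w/v Albumax, 24 mM bicarbonate and gentamycin. A drop in luciferase activity indicates inhibition.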
# Lassa entry inh = Lassa virus entry inhibition. Lassa virus pseudotype entry inhibition, cell reporter. Potency, µM (top dose mostly 37.9 µM), usual class: inhibitors. 1.2% of 300,000 active. AID 540256; calls by dose curve; tested in HEK293 cells; also: nearly all actives have a fitted effect of over 50% in size
# HCMV inh = inhibitors of human cytomegalovirus; HFF cells, HCMV-luciferase reporter, 72 h; active compounds read low; activity change, negative = inhibition, % at 57.5 µM; 4.5% of 410,000 active; in the data active = activity change below about -60%; inconclusive = no clear call, values can overlap the other calls; inactive = above about -39%
#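 Two-dose cell screen: HFF monolayers treated with compounds and infected with luciferase-expressing HCMV at 1 PFU/cell, 72 h at 37C, then lysed for luciferase measurement.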
# Pf growth 96h = P. falciparum growth inhibition at 96 hour, primary screen for plastid delayed-death inhibitors | Potency, µM (highest dose often 28.7 µM), actives largely listed as inhibitors | 6.9% of 320,000 active | P. falciparum luciferase reporter growth, 96 h | AID 504834
#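 Plates of compound plus infected erythrocytes (2% hematocrit, 0.05% parasitemia final) incubate 96 hours, 37 C, 5% CO2. Detection reagent added; reduced luminescence from the parasites' luciferase reporter flags inhibition.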
# Marburg entry inh = Marburg virus entry inhibition | 1.8% of 300,000 active | Marburg virus pseudotyped entry inhibition, cell reporter | Potency, µM (top dose mostly 37.8 µM), most hits filed as inhibitors | AID 540276; calls by dose curve; tested in HEK293 cells
# HCV inh = HCV inhibition; Huh7.5.1 HCVcc-Cre infection, luciferase reporter, 44 h; Potency, µM (series often up to 41.8 µM), actives largely listed as inhibitors; 3.4% of 340,000 active; AID 651820
#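 Antiviral activity was scored by luciferase reporter output from cells infected with HCVcc-Cre (~0.5 moi) in presence of compound, 44 h infection period, cells seeded 1,000/well 4 h prior.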
# A number is an active result; - = inactive; ? = inconclusive; . = no result shown. This is a sample that favours compounds with a hit; in the whole collection about 14% have one here. Unless noted, calls follow the shape of the dose curve; as a rule, active = well fitted inhibition curve with a large enough effect; inconclusive = small, poorly fitted or top-dose-only effect, or another doubt; inactive = no such curve, though single readings can be large or run the other way.
SMILES,Pf growth 48h,Lassa entry inh,HCMV inh,Pf growth 96h,Marburg entry inh,HCV inh
O=C(O)c1ccc(Nc2nc(-c3ccc([N+](=O)[O-])cc3)nc3ccccc23)cc1,?,.,-,-,.,-
COC(=O)C1=C(C)N(Cc2cccc(C(F)(F)F)c2)C(=NCc2ccc(C(F)(F)F)cc2)NC1c1ccc(F)cc1 (stereo not drawn),.,.,-101,.,.,.
CC(C)(C)n1c(O)c2n(c1=O)Cc1ccccc1N=C2c1ccccc1,.,.,-,.,.,.
C#CCn1c(=NC(=O)c2cccs2)sc2cccc(OC)c21,.,.,-98,?,.,?
CNC[C@@H]1OCc2ccccc2-c2c(n(C)c3ccccc23)C(=O)N([C@@H](C)CO)C[C@@H]1C,.,.,-,.,.,.
CN(C)C(=O)CCc1ccc2c3c([nH]c2c1)[C@]1(CCC2CCCC2)[C@@H](C(=O)N2CCOCC2)C[C@H](CC(=O)NCCN2CCOCC2)C(=O)N1CC3,.,.,-,.,.,0.32µM
COc1ccc(NC(=O)c2nc(S(=O)(=O)Cc3ccc(C)cc3)ncc2Cl)cc1,.,?,-97.4,.,?,.
CCc1c(C#N)c(SCCC(=O)Nc2ccc(F)cc2)nc2c1C(=O)CC(C)(C)C2,?,?,-96,.,?,11µM
O=C1CC(c2nc3ccccc3n2Cc2c(F)cccc2Cl)CN1c1cccc(C(F)(F)F)c1 (stereo not drawn),.,?,-,.,-,.
O=C1C=C(c2ccc(Cl)nc2)C[C@@H](c2ccc3c(c2)OCO3)C1,-,.,-,?,.,?
CCc1c(C)sc(NC(=O)c2cc(-c3ccc(OC)c(OC)c3)on2)c1C#N,-,-,-,.,-,-
COc1cc(C(=O)N/N=C/c2ccc(OC)c(CN3CCN(c4ccc(F)cc4)CC3)c2)ccc1O,?,-,-,-,?,25.1µM
COc1cc2c(cc1[N+](=O)[O-])-c1ccc([N+](=O)[O-])cc1C2=NO,.,.,-94,.,.,.
CC(=O)Nc1ccc(SCC(=O)Nc2ccccc2N2CCOCC2)cc1,.,-,-,.,-,-
CN(C)CCCN(C(=O)c1sc2ccccc2c1Cl)c1nc2c(F)cccc2s1,-,-,-,-,-,-
CC(=O)c1cccc(NC(=O)N2CCCC2C(=O)NCc2ccc(C)cc2)c1 (stereo not drawn),-,-,-,-,-,-
CCOc1ccc(CCNC(=O)CN2CCN(Cc3ccc(F)cc3Cl)C2=O)cc1OCC,.,-,-,.,-,.
O=C1CCCC/C1=C/Nc1cccc(C(F)(F)F)c1,-,-,-,?,-,-
O=C(CN1CCN(Cc2ccccc2)CC1)Nc1ccc([N+](=O)[O-])cc1C(=O)Nc1ccccc1F,10.4µM,-,-,?,-,?
CS(=O)(=O)c1ccc(C(=O)OCc2nnc(-c3ccccc3)o2)cc1[N+](=O)[O-],-,?,-,-,3.16µM,?
C=CCOc1ccccc1CN1CCC(C(=O)Nc2cccc(-c3ccn[nH]3)c2)CC1,?,.,-64,?,.,?
CCc1c(C)sc(NC(=O)c2cc(CC(C)C)on2)c1C#N,.,.,-,13.1µM,.,-
COc1ccc(Nc2cc(C(=O)NCc3ccccc3)c3ccccc3n2)cc1,.,-,?,.,?,.
COc1ccc(/C=N/n2c(N)c(S(=O)(=O)c3cccs3)c3nc4ccccc4nc32)cc1OC,2.94µM,-,-88.0,.,?,-
O=C(CNC(=O)c1ccc(Cl)cc1)OCc1cc(=O)n2nc(C3CCCCC3)sc2n1,.,-,-,.,.,.
SMILES,Pf growth 48h,Lassa entry inh,HCMV inh,Pf growth 96h,Marburg entry inh,HCV inh
CC(=O)Nc1nonc1-c1nnc(SCc2ccccc2F)n1C,.,-,-,.,-,.
CCOC(=O)N1CCC2(CC1)C(C#N)=C(N)Oc1c2c(C)nn1-c1cccc(Cl)c1,9.3µM,-,?,-,-,-
CC[C@]12c3[nH]c4ccccc4c3CCN1C(=O)C(CC(=O)NCCc1ccccn1)C[C@@H]2C(=O)N1CCN(C(=O)c2ccco2)CC1 (stereo partly drawn),.,.,-,.,.,0.56µM
COc1ccc(/C=C/C(=O)NC(=S)NNC(=O)c2cnccn2)cc1,2.1µM,.,-,?,.,?
CCOc1ccc(N2C(=O)/C(=C/c3ccco3)N(C)C2=S)cc1,-,-,-,2.1µM,-,-
O=C(/C=C/c1ccco1)Nc1ccc(Cl)c(-c2nc3cc(Cl)ccc3o2)c1,.,-,-,.,.,.
CCCN1C(=O)c2ccccc2NC1c1ccc(Cl)cc1 (stereo not drawn),13.1µM,.,-,-,.,-
CNc1cncc(-c2cccc(OC)c2F)n1,.,.,-,.,.,.
Cc1ccc(-c2nc(N)c3c(-c4ccc(C)cc4)nn(C(C)(C)C)c3n2)cc1,-,-,?,?,-,?
NC[C@H](O)c1cc(O)c(O)cc1F,.,.,.,.,-,.
COc1ccc(-c2nn(-c3ccccc3)cc2C(=O)Nc2nccs2)cc1,?,-,-,-,?,?
O=C(Cc1cccc(NC(=O)C2CCN(S(=O)(=O)c3cccc([N+](=O)[O-])c3)CC2)c1)Nc1cccc(C(=O)N2CCCCC2)c1,.,.,-,.,.,?
C/C(=N\NC(=O)c1cc(-c2ccncc2)nc2ccccc12)c1ccc(OC(F)F)cc1,-,-,-,3.3µM,-,-
Oc1ccc(C[C@H]2CNC(=S)N2CC2CCCN2C[C@H](Cc2ccc(O)cc2)N2C[C@H](Cc3ccc(O)cc3)N(CC3CCCCC3)C2=S)cc1 (stereo partly drawn),.,.,-93,.,.,?
CN(C(=O)c1cccc(NC(=O)Cc2cccc(NC(=O)C3CCCN(C(=O)CCc4ccccc4)C3)c2)c1)C1CCC1 (stereo not drawn),.,.,-,.,.,3.5µM
Cc1ccc(CNCC(O)(c2ccccc2)c2ccccc2)cc1,?,.,-,?,.,-
O=S(=O)(c1cc(Br)c(Br)s1)N1CCN(c2ccccc2)CC1,.,-,-,.,.,.
C[C@H](O)CON1C(=O)c2ccccc2C1=O,.,.,.,.,-,.
NC(=O)C1CCN(c2oc(-c3ccc(F)cc3)nc2S(=O)(=O)c2ccccc2)CC1,10µM,.,-,?,.,-
CC[C@]12c3[nH]c4cc(CCC(=O)N(C)C)ccc4c3CCN1C(=O)[C@@H](CC(=O)NCc1cccc(C(F)(F)F)c1)C[C@@H]2C(=O)N1CCN(C(=O)C2CC2)CC1,.,.,-,.,.,0.56µM
NCCOc1ccc(C2CCCCC2)cc1,-,-,-,?,?,-
O=C(NCc1cc([N+](=O)[O-])ccc1O)c1cccnc1Sc1ccccc1,?,.,.,12µM,.,-
Cc1ccc2c(c1)c1c(c(=O)n(-c3ccccc3C)c(=O)n1CC(=O)NCC1CCCO1)n2C (stereo not drawn),?,-,-,9.3µM,.,-
CCOC(=O)[C@]12CCC=C1N(Cc1ccco1)C(=O)[C@H](CC(=O)NCC13CC4CC(CC(C4)C1)C3)C2,.,.,-,.,.,.
CCc1nc2ccc(C(=O)N3CCCCC3)cn2c1N(CCC(C)C)CCN(C)C,.,.,-,.,.,.
SMILES,Pf growth 48h,Lassa entry inh,HCMV inh,Pf growth 96h,Marburg entry inh,HCV inh
Clc1ccc(CN2CCC(c3nc4ccc(Cl)cc4[nH]3)CC2)cc1,10µM,?,-65,?,11µM,?
Cc1cccc(Nc2nnc(SCC(=O)c3ccc(O)cc3O)s2)c1,-,-,-,?,-,-
Cc1ccccc1C(=O)N1CCN(c2ncnc3c2cnn3-c2ccccc2)CC1,?,-,?,-,?,7.9µM
COc1cc(NC(=O)c2ccccc2Cl)c(OC)cc1NC(=O)CN1CCCCC1,-,-,-,1.85µM,-,-
CC1CN(S(=O)(=O)c2cccc(C(=O)Nc3ccccc3N3CCCC3)c2)CC(C)O1 (stereo not drawn),?,?,-,?,?,31.6µM
CC(C)(C)c1ccc(C(=O)Nc2ccc(CN3CCS(=O)(=O)CC3)cc2)cc1,-,?,-80,?,?,5.6µM

# Compound activity from PubChem BioAssay.
